Source: PubChem BioAssay AID1159580 (chemical genetic matrix, 2015)
Screen size: about 5,500 compounds; about 2,000 (36%) were called active. Not shown: some 18% with an inconclusive outcome. Rule as the data show it: active = normalized growth mostly below about 0.91 (no sharp cut-off); inconclusive = no clear call, values can overlap the other calls; inactive = mostly above about 0.92. Some of the results follow.

Test: chemical genetic growth profiling, strain panel (AID 1159580);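 also: tested at 20 µM; growth read once vehicle control cultures reached saturation at 30 °C; 1 = growth at the plate median or of vehicle wells; lower values mean less growth of the strain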
Conditions: S. cerevisiae deletion strains, growth OD
[1] = locus YAL013W, strain DEP1, stronger effect = lower value
[2] = locus YBR229C, strain ROT2, stronger effect = lower value
[3] = locus YCL061C, strain MRC1, stronger effect = lower value
[4] = locus YDL101C, strain DUN1, stronger effect = lower value
[5] = locus YDR150W, strain NUM1, stronger effect = lower value
[6] = locus YEL061C, strain CIN8, stronger effect = lower value
[7] = locus YGR078C, strain PAC10, stronger effect = lower value
[8] = locus YHR030C, strain SLT2, stronger effect = lower value
[9] = locus YHR087W, strain rtc3, stronger effect = lower value
[10] = locus YJR043C, strain POL32, stronger effect = lower value
[11] = locus YJR075W, strain HOC1, stronger effect = lower value
[12] = locus YLR039C, strain RIC1, stronger effect = lower value
[13] = locus YLR058C, strain SHM2 (second series), stronger effect = lower value
[14] = locus YLR085C, strain ARP6, stronger effect = lower value
[15] = locus YLR262C, strain YPT6, stronger effect = lower value
[16] = locus YML094W, strain GIM5, stronger effect = lower value
[17] = locus YMR219W, strain ESC1, stronger effect = lower value
[18] = locus YMR263W, strain SAP30, stronger effect = lower value
[19] = locus YNL153C, strain GIM3, stronger effect = lower value
[20] = locus YNL298W, strain CLA4 (second series), stronger effect = lower value
[21] = locus YNL322C, strain KRE1, stronger effect = lower value
[22] = locus YNR030W, strain Alg12, stronger effect = lower value
[23] = locus YOL006C, strain TOP1, stronger effect = lower value
[24] = locus YPL055C, strain LGE1, stronger effect = lower value
[25] = locus YPL241C, strain CIN2, stronger effect = lower value
[26] = locus YPR135W, strain CTF4, stronger effect = lower value

Measured: normalized growth

O=S(=O)(NCc1ccc2c(c1)OCO2)c1ccc(F)c(Cl)c1
inactive: [1] 0.98 | [2] 0.94 | [3] 0.977 | [4] 0.925 | [5] 0.913 | [6] 0.965 | [7] 0.96 | [8] 0.779 | [9] 0.948 | [10] 0.968 | [11] 0.937 | [13] 0.951 | [14] 0.991 | [16] 1 | [17] 0.962 | [18] 0.965 | locus YNL128W, strain TEP1, stronger effect = lower value 0.957 | [19] 0.971 | [20] 0.943 | [21] 0.967 | [22] 0.954 | [23] 0.843 | [24] 0.995 | [25] 0.998 | [26] 0.784
active: [12] 0.757 | [15] 0.683

O=S(=O)(NCC1CC1)c1ccc(F)c(Cl)c1
inactive: [1] 1 | [2] 1 | [3] 0.999 | [4] 0.994 | locus YDL134C, strain PPH21, stronger effect = lower value 1.01 | [5] 0.945 | [6] 1 | [7] 1 | [8] 0.969 | [9] 1.02 | [10] 0.997 | [11] 1.01 | [12] 1.06 | [13] 1 | [14] 1 | [15] 1 | [16] 1.01 | [17] 1 | [18] 1 | [19] 1 | [20] 1.03 | [21] 0.995 | [22] 0.996 | [23] 1.05 | [24] 1.02 | [25] 0.99 | [26] 1.02
